Unmarked numbers belong to inactive results. The source made the active and inactive calls. Calls follow the shape of the dose curve; as a rule, active = well fitted curve in the direction sought with a large enough effect in the repeat runs; inconclusive = weak or mixed curves; inactive = flat fitted curve, though single readings scatter.
test: qHTS assay to test for compound auto fluorescence at 535 nm (green) in HEK293 cells (AID 720680); details: green autofluorescence 485/535 nm; series mostly up to 91.3 µM; fluorescence, % of fluorescein: at the top concentration
From the text: U.S. Tox21 Program National Center for Advancing Translational Sciences [NCATS] NIH Chemical Genomics Center [NCGC] U.S. Environmental Protection Agency [EPA] National Institutes of Environmental Health Sciences [NIEHS] National Toxicology Program [NTP] U.S. Food and Drug Administration [FDA] Tox21 Assay Overview: Compound auto fluorescence often interferes with screening of the compound library against various biological targets and signaling pathways. Some of these compounds may have fluorophoric properties. Such properties may interfere with the assay outputs resulting in false positives and/or negatives. To decrease such complications and ensure the compound activities are relevant in terms of biological response, the Tox21 10K compound library was screened for auto fluorescence. From the fluorophores used as reporter signals in our screening assays, the auto fluorescence equivalencies of compounds against three fluorophores have been evaluated: Triamterene, Fluorescein and Rose Bengal sodium for blue, green and red fluorescence, respectively. The fluorescence intensities were measured using Excitation/Emission wavelengths at 405/460nm, 485/535nm and 540/590nm for blue, green and red labels, respectively. This assay includes the green fluorescence data.
Tox21 Assay Protocol Summary: 2,000 HEK293 cells in 5 uL of culture medium containing 10% dialyzed FBS per well were dispensed into black wall/clear bottom 1536-well plates using a Multidrop Combi Dispenser (Thermo Scientific). The assay plates were incubated for 4-5 hr at 37C to allow cell attachment to the well bottom, followed by the transfer of 23 nL compound or DMSO vehicle by a pintool work station (Kalypsys, San Diego, CA). After the assay plates were incubated overnight at 37C and 5% CO2, fluorescence intensities in the assay plates were measured by an Envision (PerkinElmer, Shelton, CT) plate reader using three labels for measuring blue, green and red fluorescence at […] 460, 535 and 590nm respectively.
% is scaled to controls: 0 for no effect and ±100 for the full control effect.

Point of comparison: `O=C(NCc1cccnc1)Nc1ccc([N+](=O)[O-])cc1`, “fluorescence, % of fluorescein” value -0.0162%. Against it:
- CC(C)(CCl)C(=O)Cl — lower, -0.134%
- Cn1cc[n+](C)c1 (tested in a mixture with another compound) — higher, 0.0182%
- CC(C)(C)C(O)C(Oc1ccc(Cl)cc1)n1cncn1 (stereo not given) — lower, -0.131%
- COP(=S)(Oc1cc(Cl)c(Br)cc1Cl)c1ccccc1 (stereo not given) — higher, 0.0646%
- CCOC(=O)COc1cc(-c2nn(C)c(OC(F)F)c2Cl)c(F)cc1Cl — lower, -0.0239%
- O=C(O)C1(c2ccc3c(c2)OC[C@H](Cc2ccc(-c4ccccc4)cc2)[C@H]3O)CCCC1 — higher, -0.0044%
- CCc1ccc(C(=O)NN(C(=O)c2cc(C)cc(C)c2)C(C)(C)C)cc1 — higher, -0.0143%
- O=[N+]([O-])c1cc(C(F)(F)F)cc([N+](=O)[O-])c1Cl — lower, -0.134%
- ClCCCCBr — lower, -0.0742%
- N#C/C(N)=C(/N)C#N — higher, 0.173%
- O=C(NC(=O)c1c(F)cccc1F)Nc1cc(Cl)c(Oc2ncc(C(F)(F)F)cc2Cl)c(Cl)c1 — higher, 0.0652%
- CCOC(=O)CBr — higher, 0.117%
- Clc1cc(C(Cl)(Cl)Cl)cnc1Cl — higher, -0.0092%
- C=CC(=O)OCC(C)C — higher, 0.0193%
- O=C(Nc1ccccc1)Nc1ccnc(Cl)c1 — higher, -0.0006%
- CC/C(=N\OC/C=C/Cl)C1=C(O)CC(C2CCOCC2)CC1=O (stereo not given) — higher, 0.149%
- C=CCOC(C)=O — higher, 0.0103%
- O=C=Nc1ccc(Cl)cc1 — higher, 0.0147%
- C/C(=C\c1ccccc1)[N+](=O)[O-] — higher, -0.0128%
- Nc1nc(=S)[nH][nH]1 — higher, 0.0626%
- c1ccoc1 — higher, 0.063%
- C=CC(=O)OCCCCO — lower, -0.139%
- ClCc1ccccc1 — higher, 0.0171%
- CO/C=C(/C(=O)OC)c1ccccc1COc1cccc(C(F)(F)F)n1 — higher, 0.0164%

Point of comparison: `NCCCNCCCN`, “fluorescence, % of fluorescein” value -0.194% [at 95.7 µM]. Against it:
- O=C(N[C@H](c1ccccc1)[C@@H]1CN2CCC1CC2)c1c(Cl)ccc(C(F)(F)F)c1Cl — higher, 0.0066% [at 95.7 µM]
- C=CC(=O)OCC(C)O (stereo not given) — higher, 0.0416% [at 95.7 µM]
- C=COC(C)=O — higher, -0.0228% [at 95.7 µM]

Point of comparison: `O=C(NC(=O)c1c(F)cccc1F)Nc1ccc(OC(F)(F)C(F)OC(F)(F)F)c(Cl)c1` (stereo not given), “fluorescence, % of fluorescein” value -0.122% [at 46 µM]. Against it:
- C[C@H]1CNCCc2ccc(Cl)cc21 — higher, -0.0437% [at 46 µM]
- C#CCOC(C(=O)OCCN(C)C)(c1ccccc1)c1ccccc1 — higher, -0.108% [at 46 µM]
- CN1[C@@H]2CC[C@H]1CC(OC(=O)c1cc(Cl)cc(Cl)c1)C2 (stereo not given in full) — higher, -0.0868% [at 46 µM]
- C=CC[C@]1(O)CC[C@H]2[C@@H]3CCC4=CC(=O)CCC4=C3C=C[C@@]21C — higher, -0.0327% [at 46 µM]
- c1ccc(C2CC2)c(OCC2=NCCN2)c1 — higher, 0.0288% [at 46 µM]

With `CCOP(=O)(OCC)O/C(=C/Cl)c1ccc(Cl)cc1Cl` the outcome was “inactive”.
In the case of `CCOP(=O)(OCC)Oc1ccc([N+](=O)[O-])cc1`, the outcome is reported as “inactive”.
In the case of `ClC=C(Cl)Cl`, the outcome is reported as “inactive”.
In the case of `CN1C(=O)C(O)N=C(c2ccccc2)c2cc(Cl)ccc21` (stereo not given), the outcome is reported as “inactive”.
For `O=[N+]([O-])C(Br)(CO)CO`, the outcome was “inactive”.
